Assay in all cases: DAPPL (digital affinity profiling via proximity ligation, sequencing); 10 mM Tris-HCl pH 7.5, 50 mM NaCl, 1 mM DTT, 4% glycerol, room temperature, 30 min; GST-TFs on glutathione beads, 16-mer random dsDNA library, 0.1% formaldehyde crosslink after washing; high values mean tight binding
In one assay the target is T1, FEV (Homo sapiens, UniProt Q99581 1-238).
T1 sequence: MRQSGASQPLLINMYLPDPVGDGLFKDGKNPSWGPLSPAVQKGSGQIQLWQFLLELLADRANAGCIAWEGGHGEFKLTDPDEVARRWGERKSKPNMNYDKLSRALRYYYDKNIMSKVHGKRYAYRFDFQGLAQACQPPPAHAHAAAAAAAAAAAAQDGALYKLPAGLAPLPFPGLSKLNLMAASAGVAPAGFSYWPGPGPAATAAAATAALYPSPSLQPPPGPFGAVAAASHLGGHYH
Conditions: protein: recombinant; tags: N-terminal GST; dsDNA, one strand shown. The gist of the method:
(§1)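 Yeast served to express human transcription factors as GST fusions, which were then captured on glutathione beads and labelled with DNA barcodes. Pooled with a tag-only sample, they were incubated with 200 nmole of a 16-mer random double-stranded DNA library for 30 min at room temperature in Tris/NaCl/DTT/glycerol buffer, washed, crosslinked with 0.1% formaldehyde, ligated by proximity, amplified by PCR and sequenced. Dividing each hexamer's read frequency for a factor by its frequency for the tag-only sample gives the binding signal.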

A further assay has as its target ETV5 (Homo sapiens, UniProt P41161 1-510). Conditions: protein: recombinant; tags: N-terminal GST; dsDNA, one strand shown. The gist of the method:
as §1

In the next assay the target is HSF1 (Homo sapiens, UniProt Q00613 1-529). Conditions: protein: recombinant; tags: N-terminal GST; chain copies: 3; dsDNA, one strand shown. The gist of the method: as §1
Sequence of HSF1 (Q00613 whole entry): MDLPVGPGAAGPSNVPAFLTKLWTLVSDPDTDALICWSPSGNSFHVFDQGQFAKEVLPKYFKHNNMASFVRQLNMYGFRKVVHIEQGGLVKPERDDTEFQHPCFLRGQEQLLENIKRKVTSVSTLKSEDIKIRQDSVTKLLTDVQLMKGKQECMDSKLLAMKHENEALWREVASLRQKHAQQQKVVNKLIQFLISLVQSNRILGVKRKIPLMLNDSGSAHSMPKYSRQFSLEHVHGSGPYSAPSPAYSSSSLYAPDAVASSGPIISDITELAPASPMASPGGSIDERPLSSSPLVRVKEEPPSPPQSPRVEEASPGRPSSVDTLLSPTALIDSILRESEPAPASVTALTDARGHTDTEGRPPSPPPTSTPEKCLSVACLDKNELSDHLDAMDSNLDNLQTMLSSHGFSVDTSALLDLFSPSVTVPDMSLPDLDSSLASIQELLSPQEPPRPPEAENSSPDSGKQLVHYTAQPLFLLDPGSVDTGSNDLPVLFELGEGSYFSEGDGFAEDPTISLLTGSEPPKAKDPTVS
In another assay the target is T2, SPIC (Homo sapiens, UniProt Q8N5J4 1-248).
T2 sequence: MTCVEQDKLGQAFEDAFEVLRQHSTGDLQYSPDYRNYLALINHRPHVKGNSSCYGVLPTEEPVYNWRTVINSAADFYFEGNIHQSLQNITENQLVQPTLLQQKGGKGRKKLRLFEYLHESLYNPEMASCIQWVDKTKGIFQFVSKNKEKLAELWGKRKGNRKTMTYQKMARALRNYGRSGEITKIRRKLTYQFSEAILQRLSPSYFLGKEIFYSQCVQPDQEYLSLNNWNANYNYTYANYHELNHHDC
Conditions: protein: recombinant; tags: N-terminal GST; dsDNA, one strand shown. The gist of the method: as §1

In a further assay the target is ELF4 (Homo sapiens, UniProt Q99607 1-663). Conditions: protein: recombinant; tags: N-terminal GST; dsDNA, one strand shown. The gist of the method: as §1
Sequence of ELF4 (Q99607 whole entry): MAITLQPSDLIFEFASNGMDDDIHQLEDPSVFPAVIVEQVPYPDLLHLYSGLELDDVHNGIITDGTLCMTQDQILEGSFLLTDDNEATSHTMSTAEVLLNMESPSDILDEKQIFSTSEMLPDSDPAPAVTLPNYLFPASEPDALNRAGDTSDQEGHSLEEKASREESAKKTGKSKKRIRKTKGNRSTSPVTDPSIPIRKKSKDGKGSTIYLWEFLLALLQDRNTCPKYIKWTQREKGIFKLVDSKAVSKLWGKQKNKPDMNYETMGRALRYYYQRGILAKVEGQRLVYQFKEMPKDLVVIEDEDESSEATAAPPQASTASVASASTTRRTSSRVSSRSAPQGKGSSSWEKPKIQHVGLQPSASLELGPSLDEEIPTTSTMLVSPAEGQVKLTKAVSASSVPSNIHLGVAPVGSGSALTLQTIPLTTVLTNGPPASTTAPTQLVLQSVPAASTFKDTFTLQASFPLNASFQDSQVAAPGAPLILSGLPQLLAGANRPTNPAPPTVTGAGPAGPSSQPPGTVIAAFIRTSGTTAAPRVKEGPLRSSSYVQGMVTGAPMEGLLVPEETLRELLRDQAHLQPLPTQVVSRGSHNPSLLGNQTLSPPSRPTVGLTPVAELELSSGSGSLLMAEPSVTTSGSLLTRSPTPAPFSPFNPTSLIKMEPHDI
For the next assay, the target named is T3, ELK4 (Homo sapiens, UniProt P28324-2 1-405).
T3 sequence: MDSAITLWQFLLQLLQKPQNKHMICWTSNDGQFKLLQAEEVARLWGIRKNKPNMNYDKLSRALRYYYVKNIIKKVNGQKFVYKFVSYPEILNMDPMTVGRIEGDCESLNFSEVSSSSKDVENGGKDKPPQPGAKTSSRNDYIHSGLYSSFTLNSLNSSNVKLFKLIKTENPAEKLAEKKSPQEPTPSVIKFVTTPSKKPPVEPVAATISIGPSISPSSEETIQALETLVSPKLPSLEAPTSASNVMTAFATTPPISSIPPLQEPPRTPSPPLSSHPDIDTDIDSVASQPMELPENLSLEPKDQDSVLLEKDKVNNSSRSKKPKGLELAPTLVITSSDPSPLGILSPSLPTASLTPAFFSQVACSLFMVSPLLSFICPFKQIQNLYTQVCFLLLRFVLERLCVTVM
Conditions: protein: recombinant; tags: N-terminal GST; dsDNA, one strand shown. The gist of the method:
as §1

The target of the next assay is T4, ETV2 (Homo sapiens, UniProt O00321 1-342).
T4 sequence: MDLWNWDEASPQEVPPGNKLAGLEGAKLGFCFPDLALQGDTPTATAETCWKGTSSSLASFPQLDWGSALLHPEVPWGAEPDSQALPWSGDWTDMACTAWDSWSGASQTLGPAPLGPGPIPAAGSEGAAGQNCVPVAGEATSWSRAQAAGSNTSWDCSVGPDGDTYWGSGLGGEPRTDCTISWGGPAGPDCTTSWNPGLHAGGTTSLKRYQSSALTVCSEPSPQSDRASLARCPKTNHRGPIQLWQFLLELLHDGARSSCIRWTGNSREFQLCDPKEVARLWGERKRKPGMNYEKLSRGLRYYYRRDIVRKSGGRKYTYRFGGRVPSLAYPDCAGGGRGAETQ
Conditions: protein: recombinant; tags: N-terminal GST; dsDNA, one strand shown. The method in brief: as §1

For another assay, the target named is T5, ELF3 (Homo sapiens, UniProt P78545 1-371).
T5 sequence: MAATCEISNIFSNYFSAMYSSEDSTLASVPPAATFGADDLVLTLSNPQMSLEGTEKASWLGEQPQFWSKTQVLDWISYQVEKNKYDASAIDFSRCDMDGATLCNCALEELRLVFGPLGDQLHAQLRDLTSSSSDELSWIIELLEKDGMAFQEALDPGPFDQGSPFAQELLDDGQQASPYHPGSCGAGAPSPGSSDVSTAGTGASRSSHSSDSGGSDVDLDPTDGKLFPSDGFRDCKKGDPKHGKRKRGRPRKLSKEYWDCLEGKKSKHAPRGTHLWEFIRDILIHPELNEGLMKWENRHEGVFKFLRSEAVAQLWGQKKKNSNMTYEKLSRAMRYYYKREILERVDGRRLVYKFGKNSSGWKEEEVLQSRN
Conditions: protein: recombinant; tags: N-terminal GST; dsDNA, one strand shown. The gist of the method: as §1

A further assay has as its target CRX (Homo sapiens, UniProt O43186 1-299). Conditions: protein: recombinant; tags: N-terminal GST; dsDNA, one strand shown. The method in brief: as §1
The target of another assay is ETV1 (Homo sapiens, UniProt P50549 1-477). Conditions: protein: recombinant; tags: N-terminal GST; dsDNA, one strand shown. The method in brief:
as §1

Another assay has as its target T6, ERF (Homo sapiens, UniProt P50548 1-548).
T6 sequence: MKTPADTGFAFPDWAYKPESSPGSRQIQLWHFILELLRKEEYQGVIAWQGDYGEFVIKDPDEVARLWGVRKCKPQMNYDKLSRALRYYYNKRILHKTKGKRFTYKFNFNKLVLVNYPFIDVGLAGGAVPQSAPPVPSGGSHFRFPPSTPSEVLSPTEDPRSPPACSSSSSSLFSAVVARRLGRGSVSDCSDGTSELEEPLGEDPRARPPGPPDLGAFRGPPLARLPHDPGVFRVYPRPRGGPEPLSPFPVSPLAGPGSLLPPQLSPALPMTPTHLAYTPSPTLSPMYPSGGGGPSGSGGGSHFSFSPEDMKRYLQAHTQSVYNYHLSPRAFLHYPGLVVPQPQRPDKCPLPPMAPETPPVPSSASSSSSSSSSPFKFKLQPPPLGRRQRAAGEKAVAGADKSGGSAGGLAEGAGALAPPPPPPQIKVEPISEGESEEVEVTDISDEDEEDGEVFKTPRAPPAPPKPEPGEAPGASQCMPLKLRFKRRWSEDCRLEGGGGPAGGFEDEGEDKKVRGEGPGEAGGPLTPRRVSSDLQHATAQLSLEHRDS
Conditions: protein: recombinant; tags: N-terminal GST; dsDNA, one strand shown. The method in brief:
as §1

For a further assay, the target named is T7, ETV3L (Homo sapiens, UniProt Q6ZN32 1-361).
T7 sequence: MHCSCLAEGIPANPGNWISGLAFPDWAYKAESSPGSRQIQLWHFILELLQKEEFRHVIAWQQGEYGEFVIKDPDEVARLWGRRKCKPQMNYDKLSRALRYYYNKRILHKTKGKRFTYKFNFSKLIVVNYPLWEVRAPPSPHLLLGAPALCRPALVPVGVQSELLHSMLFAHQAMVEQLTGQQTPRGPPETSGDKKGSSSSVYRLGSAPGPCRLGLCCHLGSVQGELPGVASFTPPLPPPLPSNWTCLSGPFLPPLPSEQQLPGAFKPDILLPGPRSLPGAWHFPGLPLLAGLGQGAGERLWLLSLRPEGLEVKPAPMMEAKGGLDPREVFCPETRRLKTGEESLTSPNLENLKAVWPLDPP
Conditions: protein: recombinant; tags: N-terminal GST; dsDNA, one strand shown. The method in brief: as §1

The target in a further assay is T8, ETS2 (Homo sapiens, UniProt P15036 1-469).
T8 sequence: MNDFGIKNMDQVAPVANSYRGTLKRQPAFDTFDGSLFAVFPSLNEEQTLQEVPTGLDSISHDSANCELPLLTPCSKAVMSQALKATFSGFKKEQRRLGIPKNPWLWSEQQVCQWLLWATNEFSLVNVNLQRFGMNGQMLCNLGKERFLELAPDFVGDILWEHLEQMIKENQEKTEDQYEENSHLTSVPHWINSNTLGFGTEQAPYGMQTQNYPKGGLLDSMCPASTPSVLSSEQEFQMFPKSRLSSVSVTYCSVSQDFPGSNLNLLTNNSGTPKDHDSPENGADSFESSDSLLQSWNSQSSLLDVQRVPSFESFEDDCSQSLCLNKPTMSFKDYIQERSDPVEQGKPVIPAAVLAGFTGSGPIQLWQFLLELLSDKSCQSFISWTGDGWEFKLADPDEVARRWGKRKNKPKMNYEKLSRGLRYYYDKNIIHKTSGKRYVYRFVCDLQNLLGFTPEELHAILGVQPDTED
Conditions: protein: recombinant; tags: N-terminal GST; dsDNA, one strand shown. The gist of the method: as §1

A further assay deals with T9, SPDEF (Homo sapiens, UniProt O95238 1-335).
T9 sequence: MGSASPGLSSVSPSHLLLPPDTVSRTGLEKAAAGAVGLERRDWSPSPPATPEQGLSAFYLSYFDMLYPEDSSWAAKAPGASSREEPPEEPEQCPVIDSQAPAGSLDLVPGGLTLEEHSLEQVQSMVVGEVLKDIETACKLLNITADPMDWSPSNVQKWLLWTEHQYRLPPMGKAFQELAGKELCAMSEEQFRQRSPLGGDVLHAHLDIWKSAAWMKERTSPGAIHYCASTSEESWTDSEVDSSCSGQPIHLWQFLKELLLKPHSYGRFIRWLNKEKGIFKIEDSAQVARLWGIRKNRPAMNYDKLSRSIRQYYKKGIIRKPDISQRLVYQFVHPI
Conditions: protein: recombinant; tags: N-terminal GST; dsDNA, one strand shown. The gist of the method: as §1

Another assay has as its target T10, ETV7 (Homo sapiens, UniProt Q9Y603 1-341).
T10 sequence: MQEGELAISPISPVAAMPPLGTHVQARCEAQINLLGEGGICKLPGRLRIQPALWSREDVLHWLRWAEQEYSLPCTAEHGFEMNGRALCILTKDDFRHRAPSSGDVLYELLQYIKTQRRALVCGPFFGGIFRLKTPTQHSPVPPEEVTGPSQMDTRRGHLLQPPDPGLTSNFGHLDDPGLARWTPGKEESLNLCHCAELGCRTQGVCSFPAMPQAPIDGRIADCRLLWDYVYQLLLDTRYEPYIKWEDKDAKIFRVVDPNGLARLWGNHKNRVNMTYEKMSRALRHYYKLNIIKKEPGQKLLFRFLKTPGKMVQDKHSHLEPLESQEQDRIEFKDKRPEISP
Conditions: protein: recombinant; tags: N-terminal GST; dsDNA, one strand shown. The method in brief:
as §1

Another assay deals with T11, ELF5 (Homo sapiens, UniProt Q9UKW6-2 1-255).
T11 sequence: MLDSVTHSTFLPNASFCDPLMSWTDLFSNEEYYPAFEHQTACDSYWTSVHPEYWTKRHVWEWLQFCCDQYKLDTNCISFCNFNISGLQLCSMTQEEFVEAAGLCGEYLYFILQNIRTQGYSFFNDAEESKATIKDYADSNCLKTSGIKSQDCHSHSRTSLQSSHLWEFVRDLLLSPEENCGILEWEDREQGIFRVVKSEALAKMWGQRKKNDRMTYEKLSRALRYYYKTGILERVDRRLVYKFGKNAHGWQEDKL
Conditions: protein: recombinant; tags: N-terminal GST; dsDNA, one strand shown. The method in brief: as §1

Another assay addresses T12, ETV3 (Homo sapiens, UniProt P41162-2 1-143).
T12 sequence: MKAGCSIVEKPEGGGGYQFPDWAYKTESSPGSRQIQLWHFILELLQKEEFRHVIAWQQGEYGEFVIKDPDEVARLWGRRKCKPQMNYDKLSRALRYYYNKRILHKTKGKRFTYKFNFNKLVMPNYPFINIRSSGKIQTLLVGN
Conditions: protein: recombinant; tags: N-terminal GST; dsDNA, one strand shown. The method in brief:
as §1

In the next assay the target is ETV6 (Homo sapiens, UniProt P41212 1-452). Conditions: protein: recombinant; tags: N-terminal GST; dsDNA, one strand shown. The method in brief: as §1
Sequence of ETV6 (P41212 whole entry): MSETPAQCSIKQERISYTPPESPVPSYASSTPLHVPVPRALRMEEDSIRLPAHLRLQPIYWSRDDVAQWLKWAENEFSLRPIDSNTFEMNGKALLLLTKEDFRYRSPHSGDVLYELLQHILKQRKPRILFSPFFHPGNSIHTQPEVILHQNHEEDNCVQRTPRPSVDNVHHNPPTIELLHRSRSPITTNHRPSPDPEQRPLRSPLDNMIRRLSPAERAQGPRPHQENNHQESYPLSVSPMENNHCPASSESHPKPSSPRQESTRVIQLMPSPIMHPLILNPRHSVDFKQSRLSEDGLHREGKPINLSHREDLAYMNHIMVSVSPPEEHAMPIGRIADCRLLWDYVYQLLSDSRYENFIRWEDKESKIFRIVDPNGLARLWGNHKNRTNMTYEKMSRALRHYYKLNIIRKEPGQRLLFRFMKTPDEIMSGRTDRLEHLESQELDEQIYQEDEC

Sequence of CRX (O43186 whole entry): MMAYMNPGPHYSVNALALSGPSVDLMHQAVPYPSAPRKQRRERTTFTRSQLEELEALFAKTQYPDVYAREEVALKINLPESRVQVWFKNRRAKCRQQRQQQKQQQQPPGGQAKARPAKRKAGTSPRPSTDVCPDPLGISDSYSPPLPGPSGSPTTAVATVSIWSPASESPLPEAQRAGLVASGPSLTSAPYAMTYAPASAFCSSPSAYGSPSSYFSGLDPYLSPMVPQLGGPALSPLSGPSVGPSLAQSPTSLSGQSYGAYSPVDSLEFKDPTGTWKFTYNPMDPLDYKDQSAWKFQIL
Sequence of ETV1 (P50549 whole entry): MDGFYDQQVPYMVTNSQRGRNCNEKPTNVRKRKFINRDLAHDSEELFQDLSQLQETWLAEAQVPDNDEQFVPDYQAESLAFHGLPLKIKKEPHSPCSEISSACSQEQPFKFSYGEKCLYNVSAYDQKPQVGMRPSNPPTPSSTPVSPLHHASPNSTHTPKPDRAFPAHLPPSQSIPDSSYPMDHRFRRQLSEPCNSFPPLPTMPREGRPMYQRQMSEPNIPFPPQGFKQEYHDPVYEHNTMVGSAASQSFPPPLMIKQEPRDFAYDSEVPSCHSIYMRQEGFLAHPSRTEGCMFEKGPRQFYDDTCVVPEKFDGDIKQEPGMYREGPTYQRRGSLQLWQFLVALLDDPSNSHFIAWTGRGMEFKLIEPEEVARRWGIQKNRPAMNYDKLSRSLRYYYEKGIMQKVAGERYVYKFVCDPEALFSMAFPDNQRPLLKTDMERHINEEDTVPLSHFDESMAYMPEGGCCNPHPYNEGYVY
Sequence of ETV5 (P41161 whole entry): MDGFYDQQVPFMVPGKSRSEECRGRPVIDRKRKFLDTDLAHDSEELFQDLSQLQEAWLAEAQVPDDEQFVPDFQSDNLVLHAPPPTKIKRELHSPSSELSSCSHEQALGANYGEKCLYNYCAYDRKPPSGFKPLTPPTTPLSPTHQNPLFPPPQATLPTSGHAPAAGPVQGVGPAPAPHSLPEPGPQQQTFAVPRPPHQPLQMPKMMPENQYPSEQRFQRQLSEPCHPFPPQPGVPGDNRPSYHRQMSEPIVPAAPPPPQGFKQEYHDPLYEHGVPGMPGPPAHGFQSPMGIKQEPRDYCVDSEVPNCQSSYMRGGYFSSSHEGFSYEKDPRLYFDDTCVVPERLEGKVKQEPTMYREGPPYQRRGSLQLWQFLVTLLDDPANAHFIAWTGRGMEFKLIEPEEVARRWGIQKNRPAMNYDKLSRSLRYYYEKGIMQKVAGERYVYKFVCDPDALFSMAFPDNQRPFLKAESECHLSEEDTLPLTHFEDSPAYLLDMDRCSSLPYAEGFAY

As for ACCAAT, the binding signal in the assay with FEV was 1.25 fold enrichment (6-mer frequency, TF over GST control); in the assay with ETV5, 1.24 fold enrichment (6-mer frequency, TF over GST control); in the assay with HSF1, 1.16 fold enrichment (6-mer frequency, TF over GST control); in the assay with SPIC it was 1.31 fold enrichment (6-mer frequency, TF over GST control); in the assay with ELF4, 1.38 fold enrichment (6-mer frequency, TF over GST control); with ELK4 it was 1.35 fold enrichment (6-mer frequency, TF over GST control). For the same sequence, the binding signal is 1.13 fold enrichment (6-mer frequency, TF over GST control) with ETV2; 1.28 fold enrichment (6-mer frequency, TF over GST control) in the assay with ELF3; 1.16 fold enrichment (6-mer frequency, TF over GST control) with CRX; 1.3 fold enrichment (6-mer frequency, TF over GST control) in the assay with ETV1; 1.32 fold enrichment (6-mer frequency, TF over GST control) in the assay with ERF; 1.28 fold enrichment (6-mer frequency, TF over GST control) in the assay with ETV3L. Further, the binding signal with ETS2 is 1.39 fold enrichment (6-mer frequency, TF over GST control); with SPDEF it was 1.24 fold enrichment (6-mer frequency, TF over GST control); with ETV7, 1.29 fold enrichment (6-mer frequency, TF over GST control); with ELF5 it was 1.23 fold enrichment (6-mer frequency, TF over GST control); with ETV3, 1.29 fold enrichment (6-mer frequency, TF over GST control); with ETV6, 1.34 fold enrichment (6-mer frequency, TF over GST control).

The record behind these values is publication PMC7862700, “An all-to-all approach to the identification of sequence-specific readers for epigenetic DNA modifications on cytosine”.
